From PubChem BioAssay (EPA / NIEHS) come the findings set out here.

SMILES strings stand for the structures. Active and inactive are the calls of the source. Rule for the calls: active = hit-call score of the fitted dose curve at least 0.9, where 1 is the maximum; inactive = score below 0.9.

In general, AC50 refers to the midpoint of the concentration-response curve, whichever way the signal moves.

The nature of the test: CCTE_Shafer_MEA_dev_burst_rate: CCTE's Neural Network Formation Assay for Burst Rate, Shafer Lab (AID 2284042).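 For AC50: potency for loss of burst rate below DMSO control.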 An outline of the steps: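 Cells plated, treated day 0; recorded DIV 5, 7, 9, 12; fed and re-treated DIV 5, 9. Endpoint: bursts per recording time, active-electrode well mean, trapezoidal AUC, fitted in decreasing direction against DMSO baseline.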
For `c1ccc(OP(Oc2ccccc2)Oc2ccccc2)cc1`, the outcome was inactive.

Take `ClC1=C(Cl)C2(Cl)C3C(Cl)C(Cl)CC3C1(Cl)C2(Cl)Cl` (configuration not stated): the AC50 is 7.48 µM (active).

Regarding `CC(C)(C)c1ccccc1OP(=O)(Oc1ccccc1)Oc1ccccc1`, the result was inactive.

In the case of `CCC1(c2ccccc2)C(=O)N=C(O)NC1=O` (configuration not stated), the compound was classed as inactive.

Regarding `O=C(O)C1C(C(=O)O)C2(Cl)C(Cl)=C(Cl)C1(Cl)C2(Cl)Cl` (configuration not stated), the compound was classed as inactive.

For `CCCCC(CC)COP(=O)(Oc1ccccc1)Oc1ccccc1` (configuration not stated), the outcome was inactive.

With `CCOc1ccc(C(C)(C)COCc2cccc(Oc3ccccc3)c2)cc1`, the compound was called inactive.
